Measurements from PubChem BioAssay (NCI).
The panel holds about 79,000 compounds, 15% with a hit somewhere; the sample as a whole holds those more often. A number with no mark means an inactive call. Calls of active or inactive are those of the source. No stated cut-off is given here; in the data, active means growth inhibition above about 70%; inactive means the rest. Where a SMILES comes first, the peptide text is derived from it. The star is where a group is joined. Cbz = O=C(OCc1ccccc1)*; OBn = c1ccc(CO*)cc1

Columns and labels:
[1] = NCI Yeast Anticancer Drug Screen. Data for the rad50 strain (AID 155);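 further: 0% = growth of vehicle-only cultures of the same strain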; conditions: S. cerevisiae rad50 strain growth inhibition; at 50.0 µM; active compounds read high
Method in brief: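 A DNA repair-deficient yeast mutant serves as the test organism; compound-induced growth inhibition is calculated against vehicle-treated cells.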

[2] = NCI Yeast Anticancer Drug Screen. Data for the mec2-1 strain (AID 157); conditions: S. cerevisiae mec2-1 strain, at 50.0 µM, active compounds read high
Method in brief: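 Each compound was tested on mec2-1 yeast, a strain altered in DNA damage repair or cell cycle control. Growth inhibition is reported relative to vehicle.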

[3] = NCI Yeast Anticancer Drug Screen. Data for the sgs1 mgt1 strain (AID 161);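 further: 0% = growth of cultures given vehicle only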; conditions: S. cerevisiae sgs1 mgt1 strain, at 50.0 µM, active compounds read high
Method in brief: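 Inhibition of yeast growth, normalised to vehicle-treated controls, is reported for a strain bearing genetic alterations in DNA damage repair.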

[4] = NCI Yeast Anticancer Drug Screen. Data for the cln2 rad14 strain (AID 165);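 further: 0% = growth equal to vehicle treated cultures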; conditions: S. cerevisiae cln2 rad14 strain, at 50.0 µM, active compounds read high
Method in brief: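 Test compounds were added to cln2 rad14 yeast cultures; inhibition of growth was then determined by comparison with vehicle treatment.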

[5] = NCI Yeast Anticancer Drug Screen. Data for the bub3 strain (AID 167); conditions: S. cerevisiae bub3 mutant strain, at 50.0 µM, active compounds read high
Method in brief: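 Inhibition values come from growth of compound-treated mutant yeast normalised to vehicle-treated controls.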

[6] = NCI Yeast Anticancer Drug Screen. Data for the mlh1 rad18 strain (AID 175); conditions: S. cerevisiae mlh1 rad18 strain growth inhibition; at 50.0 µM; active compounds read high
Method in brief: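 Inhibition values reflect reduced growth of mutant yeast versus vehicle-treated controls following compound exposure; the mutations affect DNA damage repair.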

SMILES: CCCCc1c2c(nn1C(C)=O)C(=O)C=C(Nc1ccccc1)C2=O
- growth inhibition [1]: 21.8%
- growth inhibition [2]: 21.8%
- growth inhibition [3]: 19.7%
- growth inhibition [4]: -7.65%
- growth inhibition [5]: 4.7%
- growth inhibition [6]: 9.5%

SMILES: Oc1ccc(Cl)cc1/C=N/NC(=S)Nc1cccc2cccnc12
- growth inhibition [1]: 24.1%
- growth inhibition [2]: 12.6%
- growth inhibition [3]: 10.7%
- growth inhibition [4]: 20.6%
- growth inhibition [5]: 20.1%
- growth inhibition [6]: 15.7%

SMILES: COC1CC(OC2CCC3(C)C(=CCC4C3C(OC(C)=O)C(OC(=O)CC(C)C)C3(C)C(C(C)=O)CCC43O)C2)OC(C)C1OC1CC(OC)C(OC2CC(OC)C(OC3OC(C)C(OC4OC(CO)C(O)C(O)C4O)C(OC)C3O)C(C)O2)C(C)O1 (centres undefined)
- growth inhibition [1]: 2.4%
- growth inhibition [2]: 5.2%
- growth inhibition [3]: 16.4%
- growth inhibition [4]: 21.6%
- growth inhibition [5]: -7.45%
- growth inhibition [6]: -38.4%

SMILES: O=C1c2ccccc2OCC1CS(=O)(=O)CC1COc2ccccc2C1=O (centres undefined)
- growth inhibition [1]: -9.5%
- growth inhibition [2]: 9.7%
- growth inhibition [3]: -5.45%
- growth inhibition [4]: 16.2%
- growth inhibition [5]: -0.5%
- growth inhibition [6]: 7.4%

SMILES: O=S(=O)(Cc1ccccc1)C(I)c1ccccc1 (centres undefined)
- growth inhibition [1]: 82.2% (active)
- growth inhibition [2]: 55.9%
- growth inhibition [3]: 65.5%
- growth inhibition [4]: 51%
- growth inhibition [5]: 60.7%
- growth inhibition [6]: 73% (active)

SMILES: O=C1c2ccccc2C(=O)N1Cl
- growth inhibition [1]: 8.7%
- growth inhibition [2]: -4.75%
- growth inhibition [3]: -37.1%
- growth inhibition [4]: -0.05%
- growth inhibition [5]: 2.2%
- growth inhibition [6]: -5.75%

SMILES: O=C(CCc1ccc(O)c(O)c1)NCCc1cc(OCc2ccccc2)cc(OCc2ccccc2)c1
- growth inhibition [1]: 83.9% (active)
- growth inhibition [2]: 88.4% (active)
- growth inhibition [3]: 83.2% (active)
- growth inhibition [4]: 87.5% (active)
- growth inhibition [5]: 82.2% (active)
- growth inhibition [6]: 73.1% (active)

SMILES: c1cc2c3c(c1)ccc1cccc(c13)C2
- growth inhibition [1]: 39.6%
- growth inhibition [2]: -26.2%
- growth inhibition [3]: 12.8%
- growth inhibition [4]: 11.9%
- growth inhibition [5]: 24.6%
- growth inhibition [6]: 27.1%

SMILES: O=C(C=c1sc(=CC(=O)c2ccccc2)s1)c1ccccc1
- growth inhibition [1]: -3.5%
- growth inhibition [2]: -4.35%
- growth inhibition [3]: 14.7%
- growth inhibition [4]: -41.3%
- growth inhibition [5]: 2.1%
- growth inhibition [6]: -35.6%

SMILES: CC1=NS(=O)(=O)c2ccccc2N1
- growth inhibition [1]: 0.3%
- growth inhibition [2]: -4.4%
- growth inhibition [3]: 4.75%
- growth inhibition [4]: 15.9%
- growth inhibition [5]: 4.45%
- growth inhibition [6]: 10.2%

SMILES: N#C/C(=N\NC(=O)c1ccccc1Cl)c1ccccc1Cl
- growth inhibition [1]: 89.5% (active)
- growth inhibition [2]: 79.3% (active)
- growth inhibition [3]: 83% (active)
- growth inhibition [4]: 82.2% (active)
- growth inhibition [5]: 67.3%
- growth inhibition [6]: 77.8% (active)

SMILES: CN(Cc1cccc(Cl)c1)C(=O)Nc1ccccc1Cl
- growth inhibition [1]: -1.25%
- growth inhibition [2]: 48.8%
- growth inhibition [3]: 47.5%
- growth inhibition [4]: -21%
- growth inhibition [5]: 34.6%
- growth inhibition [6]: 53.4%

SMILES: OCCCN1CCN(CCO)CC1
- growth inhibition [1]: -42%
- growth inhibition [2]: -14.8%
- growth inhibition [3]: -12.7%
- growth inhibition [4]: -48.9%
- growth inhibition [5]: 4.25%
- growth inhibition [6]: -2.25%

SMILES: Cc1cccc(C)c1NC(=S)N(CCC#N)Cc1ccccc1
- growth inhibition [1]: 6.8%
- growth inhibition [2]: 1.45%
- growth inhibition [3]: 1.9%
- growth inhibition [4]: -4.55%
- growth inhibition [5]: 12.3%
- growth inhibition [6]: -11.1%

SMILES: CCN(CC)CCNc1ccc(N)c2sc3ccccc3c(=O)c12
- growth inhibition [1]: 8.45%
- growth inhibition [2]: 3.8%
- growth inhibition [3]: -18.7%
- growth inhibition [4]: -8.25%
- growth inhibition [5]: -37.6%
- growth inhibition [6]: -29.1%

SMILES: COC1OC(OC)c2cc([N+](=O)[O-])ccc21 (centres undefined)
- growth inhibition [1]: 9.9%
- growth inhibition [2]: 17.3%
- growth inhibition [3]: 18.1%
- growth inhibition [4]: 23.2%
- growth inhibition [5]: -11.1%
- growth inhibition [6]: 50.2%

SMILES: O=C1ON=C2C3CC4CC12CC1(C3)C(=O)ON=C41
- growth inhibition [1]: -3.05%
- growth inhibition [2]: -6.45%
- growth inhibition [3]: -3.8%
- growth inhibition [4]: -1.9%
- growth inhibition [5]: -12.1%
- growth inhibition [6]: -19.8%

SMILES: CC(=O)OC1C[C@H]2C(OC(=O)c3ccccc3)C3C4(OC(C)=O)COC4C[C@H](OC(C)=O)[C@@]3(C)C(OC(C)=O)[C@H](OC(C)=O)C(=C1C)C2(C)C (some centres undefined)
- growth inhibition [1]: 41.2%
- growth inhibition [2]: 22.6%
- growth inhibition [3]: 31.7%
- growth inhibition [4]: 28.9%
- growth inhibition [5]: 26.4%
- growth inhibition [6]: 35.2%

SMILES: CCCCCCN(CCCCCC)C1=CC(=O)C(=O)c2ccccc21
- growth inhibition [1]: 52.9%
- growth inhibition [2]: 31.8%
- growth inhibition [3]: 48.4%
- growth inhibition [4]: 60%
- growth inhibition [5]: 35.1%
- growth inhibition [6]: 54.2%

SMILES: CC(=O)c1ccc(N=NN2CCCC2)cc1
- growth inhibition [1]: 30.2%
- growth inhibition [2]: 8.35%
- growth inhibition [3]: 17.1%
- growth inhibition [4]: 31.4%
- growth inhibition [5]: 34.2%
- growth inhibition [6]: 2.7%

SMILES: c1ccc(C2=Nc3ccccc3C(c3ccccc3)=Nc3ccccc32)cc1
- growth inhibition [1]: 1.05%
- growth inhibition [2]: 3.7%
- growth inhibition [3]: -8.95%
- growth inhibition [4]: -18.5%
- growth inhibition [5]: -1.8%
- growth inhibition [6]: 2.05%

SMILES: O=C1CCCC(c2ccccc2)O1 (centres undefined)
- growth inhibition [1]: -3.1%
- growth inhibition [2]: -14.2%
- growth inhibition [3]: 5.2%
- growth inhibition [4]: -67.5%
- growth inhibition [5]: -27.4%
- growth inhibition [6]: 14.7%

SMILES: CCOC(C#CC(=O)C(C)C)OCC
- growth inhibition [1]: -17.2%
- growth inhibition [2]: 3.15%
- growth inhibition [3]: 0.85%
- growth inhibition [4]: 2.25%
- growth inhibition [5]: 27.4%
- growth inhibition [6]: 19.4%

SMILES: CCOC(=O)C1C(C)NC(C)C(C(=O)OCC)C1C (centres undefined)
- growth inhibition [1]: 15.9%
- growth inhibition [2]: 1.05%
- growth inhibition [3]: 3.4%
- growth inhibition [4]: -44.5%
- growth inhibition [5]: 5.3%
- growth inhibition [6]: 26.1%

SMILES: CC(C)CCCC(C)CCCl (centres undefined)
- growth inhibition [1]: 3.85%
- growth inhibition [2]: -1.1%
- growth inhibition [3]: -5.85%
- growth inhibition [4]: 1.95%
- growth inhibition [5]: 3.2%
- growth inhibition [6]: -0.2%

SMILES: N=S(c1ccccc1)c1ccccc1[N+](=O)[O-] (centres undefined)
- growth inhibition [1]: 16.2%
- growth inhibition [2]: -6.65%
- growth inhibition [3]: 18.6%
- growth inhibition [4]: 11.8%
- growth inhibition [5]: 4.35%
- growth inhibition [6]: -3.45%

SMILES: CN(C)Cc1ccc(-c2cc3onc(-c4ccccc4)c3c(=O)n2C)cc1
- growth inhibition [1]: -22.9%
- growth inhibition [2]: -13.1%
- growth inhibition [3]: -29.5%
- growth inhibition [4]: -8.4%
- growth inhibition [5]: -28%
- growth inhibition [6]: 2.5%

SMILES: O=C(CCc1cc(O)cc(O)c1)NCCc1cc(O)cc(O)c1
- growth inhibition [1]: 6.55%
- growth inhibition [2]: 5.9%
- growth inhibition [3]: 17.4%
- growth inhibition [4]: 26.4%
- growth inhibition [5]: 8.8%
- growth inhibition [6]: -46%

SMILES: CC1=NN(c2ccc(S(=O)(=O)O)cc2)C(=O)C1N=Nc1ccc(C)c(S(=O)(=O)Nc2ccccc2)c1 (centres undefined)
- growth inhibition [1]: 5.95%
- growth inhibition [2]: -17.9%
- growth inhibition [3]: 8%
- growth inhibition [4]: 15%
- growth inhibition [5]: 5.45%
- growth inhibition [6]: 10.8%

SMILES: CCOC(=O)Nc1nc2ccccc2n1CN1CCCCC1
- growth inhibition [1]: 18.5%
- growth inhibition [2]: 11.1%
- growth inhibition [3]: 23.4%
- growth inhibition [4]: 16.4%
- growth inhibition [5]: 0.2%
- growth inhibition [6]: 27.2%

SMILES: COc1ccc(CCN(C)C2c3ccccc3C=Cc3ccccc32)cc1OC
- growth inhibition [1]: 30.5%
- growth inhibition [2]: 2.4%
- growth inhibition [3]: 3.35%
- growth inhibition [4]: -16.2%
- growth inhibition [5]: -1.85%
- growth inhibition [6]: 8.65%

SMILES: O=C(NC(CO)C(=O)N1CCCC1C(=O)OCc1ccccc1)OCc1ccccc1 (stereo not drawn) (Cbz-Ser-Pro-OBn; configuration not given here)
- growth inhibition [1]: 8.55%
- growth inhibition [2]: 7%
- growth inhibition [3]: 7.05%
- growth inhibition [4]: 23.9%
- growth inhibition [5]: 4.45%
- growth inhibition [6]: 7.6%

SMILES: Cc1nc(N)c2nc(SC(C)C)c(N)nc2n1
- growth inhibition [1]: 2.85%
- growth inhibition [2]: -6.55%
- growth inhibition [3]: 0.45%
- growth inhibition [4]: -31.2%
- growth inhibition [5]: -20.9%
- growth inhibition [6]: 17.2%

SMILES: CCCCCCCCn1c(C)nc2c(cnn2C)c1=O
- growth inhibition [1]: -9.6%
- growth inhibition [2]: -19.2%
- growth inhibition [3]: -6.15%
- growth inhibition [4]: 20.9%
- growth inhibition [5]: 36.1%
- growth inhibition [6]: 4.8%

SMILES: O=C(O)c1[nH]c(=O)[nH]c(=O)c1Br
- growth inhibition [1]: -4.3%
- growth inhibition [2]: -22.9%
- growth inhibition [3]: -9.75%
- growth inhibition [4]: -40.5%
- growth inhibition [5]: -15.7%
- growth inhibition [6]: -17.6%

SMILES: COC(=O)COc1ccccc1[N+](=O)[O-]
- growth inhibition [1]: -0.15%
- growth inhibition [2]: 2.55%
- growth inhibition [3]: 0.6%
- growth inhibition [4]: 3.7%
- growth inhibition [5]: 5.25%
- growth inhibition [6]: 4.45%

SMILES: CCN(CC)C(=O)CC(C)(C)O
- growth inhibition [1]: 4.95%
- growth inhibition [2]: 9.15%
- growth inhibition [3]: -5.75%
- growth inhibition [4]: -0.9%
- growth inhibition [5]: 6.15%
- growth inhibition [6]: -1.6%

SMILES: CN(C)c1ccc(C=C(c2ccc(N)cc2)c2ccc(N)cc2)cc1
- growth inhibition [1]: 9.25%
- growth inhibition [2]: -1.05%
- growth inhibition [3]: 24.3%
- growth inhibition [4]: -0.6%
- growth inhibition [5]: 52.4%
- growth inhibition [6]: 20.6%

SMILES: CCN(CC)N1C(=O)[N+](CC)(CC)N=C1[O-]
- growth inhibition [1]: -8.55%
- growth inhibition [2]: 4.15%
- growth inhibition [3]: -11.6%
- growth inhibition [4]: -30.8%
- growth inhibition [5]: -5.35%
- growth inhibition [6]: 2.05%
